Assay results reported in PubChem BioAssay AID1903 (Southern Research Specialized Biocontainment Screening …, 2009).
Out of some 310,000 compounds screened, about 1,200 (0.39%) were called active. The list is a sample of the results. Potency and affinity values are given separately. A number with no mark means an inactive call. No rule for the calls is given here.

molecular target: Large T antigen (Simian virus 40) (UniProt P03070); assay: TAg ATPase/helicase activity blockers – biochemical (AID 1903); conditions: SV40 large T antigen ATPase/helicase inhibition assay; at 20 µM; active compounds read high
Sequence (P03070 whole entry, looked up): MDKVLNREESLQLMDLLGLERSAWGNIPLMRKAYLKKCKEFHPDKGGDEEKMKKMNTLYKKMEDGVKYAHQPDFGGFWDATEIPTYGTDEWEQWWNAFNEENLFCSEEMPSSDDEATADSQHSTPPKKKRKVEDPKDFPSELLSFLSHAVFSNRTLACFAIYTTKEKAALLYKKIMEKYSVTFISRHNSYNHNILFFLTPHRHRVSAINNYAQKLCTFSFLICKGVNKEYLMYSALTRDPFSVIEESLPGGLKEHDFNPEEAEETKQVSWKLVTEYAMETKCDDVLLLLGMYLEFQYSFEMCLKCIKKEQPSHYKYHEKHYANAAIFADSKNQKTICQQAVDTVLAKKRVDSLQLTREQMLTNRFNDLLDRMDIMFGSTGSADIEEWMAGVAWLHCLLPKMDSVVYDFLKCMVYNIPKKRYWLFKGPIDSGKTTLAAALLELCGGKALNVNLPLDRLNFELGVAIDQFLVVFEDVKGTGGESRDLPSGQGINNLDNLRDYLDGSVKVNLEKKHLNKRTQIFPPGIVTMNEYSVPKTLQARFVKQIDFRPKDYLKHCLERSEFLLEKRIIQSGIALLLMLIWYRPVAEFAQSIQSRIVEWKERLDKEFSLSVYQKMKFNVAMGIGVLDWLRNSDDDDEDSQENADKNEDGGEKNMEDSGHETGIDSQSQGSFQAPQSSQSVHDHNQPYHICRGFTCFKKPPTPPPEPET

SMILES	inhibition [%]
CCOc1ccccc1NC(=S)NCCc1ccc(F)cc1	2.66
O=C(CS(=O)(=O)c1ccc(F)cc1)Nc1nnc(-c2cccs2)o1	28.3
COc1ccc(OC(=O)COc2ccc(Cl)cc2)cc1	21.7
Cc1cccc(NC(=S)N2CCN(c3ccccn3)CC2)c1	7.16
COC(=O)C1=NNC2(C)C(=O)N(c3ccc(C)cc3)C(=O)C12 (stereo not given)	1.54
Cc1cc(C(C)C)n2c(nc3ccccc32)c1C#N	3.46
CCc1c(C)c(C#N)c2nc3ccccc3n2c1Cl	-5.75
CCc1ccc(N(C(=O)CNC(=O)c2ccco2)C(C(=O)NC2CCCC2)c2cccnc2)cc1 (stereo not given)	12.2
COc1ccc(/C=C2/SC(=S)N(CCCC(=O)Nc3ccc(O)cc3)C2=O)cc1	5.12
COc1cc(/C=C2\C(=O)ON=C2c2ccccc2)cc(OC)c1OC	9.78
O=C1ON=C(c2ccccc2)/C1=C/c1cccnc1	1.23
COc1cc(/C=C2\C(=O)ON=C2c2ccccc2)cc(Cl)c1O	32.2
O=C1ON=C(c2ccccc2)/C1=C/c1ccccc1	48.5
O=C1ON=C(c2ccc(Cl)cc2)/C1=C/c1ccc(O)cc1	34.8
COc1ccc(/C=C2\C(=O)ON=C2c2ccccc2)cc1	72.8
O=C1ON=C(c2ccccc2)/C1=C/c1ccc(O)cc1	48
O=C1ON=C(c2ccccc2)/C1=C/c1ccco1	36.5
CCc1ccc(C(=O)OCC(=O)NCCNC(=O)COC(=O)c2ccc(CC)cc2)cc1	4.49
CCC(C)[C@H](N)c1cn([C@@H](Cc2ccc(O)cc2)C(=O)N2CCNCC2)nn1 (stereo not given in full)	3.28
NC(=O)C1CCN(C(=O)Cc2ccc([N+](=O)[O-])cc2)CC1	21.5

SMILES	inhibition [%]
O=C(Nc1cc(F)ccc1F)C1CCN(S(=O)(=O)c2cccc3nonc23)CC1	9.1
CCCS(=O)(=O)c1c(S(=O)(=O)CCC)c2ccc(C(N)=O)cn2c1C(=O)c1ccc(F)cc1	24
COCC(C)NC(C(=O)Nc1ccc(Cl)c([N+](=O)[O-])c1)c1ccccc1 (stereo not given)	0.39
CC1(C)CC(C(=O)NCCC(c2ccccc2)c2ccco2)CCO1 (stereo not given)	3.84
CC(=O)Nc1nonc1-c1nc2ccccc2n1CCC(C)C	-3.72
CCCCOc1cccc(C(=O)N(Cc2ccccc2)C2CCS(=O)(=O)C2)c1 (stereo not given)	-0.72
CC1CCN(C(=O)N[C@@H](Cc2ccccc2)C(=O)O)CC1	0.13
O=C1C2C3CCC(O3)C2C(=O)N1c1cccc(O)c1 (stereo not given)	-1.61
COc1cccc(C(=O)Nc2nnc(-c3ccccc3)s2)c1OC	13.1
O=C(Nc1ccncc1)C1CC(=O)N(c2ccc(F)cc2)C1 (stereo not given)	12.3
COC(=O)C1=C(C(=O)OC)[C@@H]2N(C)c3ccc(OC)cc3[C@@]23C[C@@H](C(=O)OC)N(C(=O)c2ccco2)C3=N1	27.8
COc1ccc(/C=C2\C(=O)ON=C2c2ccccc2)cc1OC	53.9
COc1ccc(/C=C2/C(=O)ON=C2c2ccccc2)cc1OC	12.2
Cc1ccc(C)c(NC(=S)NC(NC(=O)Cc2ccccc2)C(Cl)(Cl)Cl)c1 (stereo not given)	5.58
CCC1CCCCN1CCCNC(=O)C1CCN(c2nnc(-n3cccc3)s2)CC1 (stereo not given)	8.7
CCN1CCN(CCCNC(=O)C2CCN(c3nnc(-n4cccc4)s3)CC2)CC1	12.4
Cc1ccc(C)n1-c1nnc(N2CCC(C(=O)NCCCN3CC(C)CC(C)C3)CC2)s1 (stereo not given)	-2.68
CCOc1ccc(CCNC(=O)C2CCN(c3nnc(-n4cccc4)s3)CC2)cc1	7.09
CC1CC(C)CN(CCCNC(=O)C2CCN(c3nnc(-n4cccc4)s3)CC2)C1 (stereo not given)	7.41
CC1CCCCN1CCCNC(=O)C1CCN(c2nnc(-n3cccc3)s2)CC1 (stereo not given)	6.84

SMILES	inhibition [%]
O=C(NC1CC(=O)N(c2ccc3c(c2)OCCO3)C1)N1CCCCC1 (stereo not given)	11.8
CCN(CC)S(=O)(=O)c1ccc(S(=O)(=O)N2CCN(CCC#N)CC2)cc1	2.53
CCCc1nc2ccc(NC(C)=O)cc2c(=O)n1Cc1ccccc1Cl	19.8
CC1CCCCC1NC(=O)/C(C#N)=C/c1ccc(F)c(F)c1 (stereo not given)	-0.71
CC(=O)N1N=C(c2ccc(NS(C)(=O)=O)cc2)CC1c1ccc2nccnc2c1 (stereo not given)	8.1
O=C(O)C1CC=CCC1C(=O)NC1CCCCC1 (stereo not given)	20.5
CCn1ncc([N+](=O)[O-])c1C(=O)n1nc(C)cc1C	18.1
Cn1cnc([N+](=O)[O-])c1Sc1nnc(-c2cccnc2)n1C	7.52
Cc1onc(-c2ccccc2Cl)c1C(=O)OCC(=O)Nc1cccc(S(=O)(=O)N2CCOCC2)c1	4.68
COc1ccc(/C=N/NC(=O)CCn2cnc3ccccc32)cc1	2.3
O=C(CC(=O)N/N=C/c1ccc(F)cc1)N/N=C/c1ccc(F)cc1	10.6
O=C(N/N=C/c1cccc(O)c1)c1csc2ccccc12	9.57
O=C(C[n+]1ccccc1)N/N=C/c1ccc(F)cc1	8.34
CN(C)c1ccc(/C=N/NC(=O)C[n+]2ccccc2)cc1	17.6
C/C(=N\NC(=O)c1csc2ccccc12)c1ccc(O)cc1	26.5
O=C(CCn1cnc2ccccc21)N/N=C/c1ccccc1O	14.7
COc1ccc(/C=N/NC(=O)CC(=O)N/N=C/c2ccc(OC)cc2)cc1	-38
CC(C)Cn1cc(C(=O)N2CCN(c3ccccn3)CC2)c2c3ccccc3n(C)c2c1=O	1.5
COc1nc(NC(=O)c2ccc(F)cc2)nc(OC)c1-c1ccccc1	6.25
COc1ccc(-c2csc(NC(=O)CN3C(=O)NC4(CCCC4)C3=O)n2)cc1OC	23.8
